The supplement of paper PMC8387472
± gives the standard deviation of the averaged measurements.

Tested on: mESC LDLR-Dup GFP reporter (SpCas9 MH-deletion repair)
Assay: fraction of GFP+ cells relative to DMSO control (fold change); higher = more MH-deletion repair to in-frame LDLR (or more editing)
Conditions: 2 µM; 7 days post-transfection

Compound	fraction of GFP+ cells
Cn1nnc2c(C(N)=O)ncn2c1=O [Temozolomide]	0.998 ± 0.33
O=C(CCCCCCNC(=O)c1cnc(N(c2ccccc2)c2ccccc2)nc1)NO [Ricolinostat (ACY-1215)]	0.968 ± 0.11
CC(=O)c1cc([N+](=O)[O-])c(Sc2cccc(Cl)c2Cl)s1	0.919 ± 0.038
COc1c(O)cc(O)c2c(=O)cc(-c3ccccc3)oc12 [Wogonin]	0.728 ± 0.15
